According to PubChem BioAssay (NCATS):
Where “and” joins values, the source holds several entries; their conditions need not be identical. Identical values can stand only once. Unmarked numbers belong to inactive results. Inconclusive results are not listed. Where a call stands in place of a potency, no number is given. Calls of active or inactive are those of the source. The call rests on the fitted dose curve; in most records, active means well fitted curve in the direction sought with a large enough effect; inconclusive means small, poorly fitted or top-dose-only effect, or another doubt; inactive means no such curve, though single readings can be large; an effect the other way counts as inactive or inconclusive.

Target: Peroxisome proliferator-activated receptor alpha (Homo sapiens) (UniProt Q07869)
Sequence (Q07869 whole entry, looked up): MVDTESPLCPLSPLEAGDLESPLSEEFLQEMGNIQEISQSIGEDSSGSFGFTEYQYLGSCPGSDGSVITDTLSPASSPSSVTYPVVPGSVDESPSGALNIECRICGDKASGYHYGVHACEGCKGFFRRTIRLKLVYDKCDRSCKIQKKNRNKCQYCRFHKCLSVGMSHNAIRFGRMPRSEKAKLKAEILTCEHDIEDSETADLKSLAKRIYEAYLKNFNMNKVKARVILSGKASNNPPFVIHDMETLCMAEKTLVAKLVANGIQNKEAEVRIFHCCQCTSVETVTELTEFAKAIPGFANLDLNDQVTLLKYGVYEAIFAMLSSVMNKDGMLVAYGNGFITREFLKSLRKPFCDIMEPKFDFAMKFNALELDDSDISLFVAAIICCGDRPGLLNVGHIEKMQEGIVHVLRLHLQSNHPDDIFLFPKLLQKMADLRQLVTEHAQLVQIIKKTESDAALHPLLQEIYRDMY
Test: qHTS assay for small molecule agonists of the peroxisome proliferator-activated receptor alpha (PPARalpha) signaling pathway (AID 651778); further: potency means the concentration at half of the fitted maximal effect
Conditions: PathHunter PPARalpha complementation, chemiluminescence, 6 h; max response: stronger effect = higher value
Summary of the method: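 Enzyme-fragment complementation assay in which ligand-bound PPARalpha translocates and forms an active enzyme that generates chemiluminescence. Cells were plated overnight, exposed to compound for 6 hr at 37 C, and then given detection reagent for 60 min at room temperature.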
`Nc1c(Cl)c(Cl)c(Cl)c(Cl)c1Cl` gave a max response of -0.704%. With `ClC1=C(Cl)[C@]2(Cl)[C@@H]3[C@@H]4C[C@@H]([C@H]5O[C@@H]45)[C@@H]3[C@@]1(Cl)C2(Cl)Cl` the max response was 12.3%. For `CCCCC(CC)COC(=O)c1ccccc1C(=O)O` (centres undefined), the Potency was 28200 nM (active). With `Clc1cnc(Oc2ccc(Oc3ncc(Cl)cc3Cl)cc2)c(Cl)c1` the max response was 2.8%. With `CCCCCCCCCCCCCCCC[N+](C)(C)C` the max response was 1.77% and -0.579%. With `O=S(=O)(O)C(F)(F)C(F)(F)C(F)(F)C(F)(F)C(F)(F)C(F)(F)C(F)(F)C(F)(F)F` the max response was -0.394% and 4.02%. For `Nc1ccc(N=Nc2ccccc2)cc1`, the max response was -2.06%. With `O=C(Nc1ccccc1-c1ccc(Cl)cc1)c1cccnc1Cl` the max response was 0.0876%. `C=CCC1=C(C)C(OC(=O)C2C(C=C(C)C)C2(C)C)CC1=O` (centres undefined) showed a max response of 4.18%. With `O=S(=O)(O)C(F)(F)C(F)(F)C(F)(F)C(F)(F)F` the max response was 5.33% and 1.27%. In the case of `CC(C)(C)C(O)C(Oc1ccc(Cl)cc1)n1cncn1` (centres undefined), the max response is reported as -0.528%. Compound `CS(=O)(=O)c1ccc(C(=O)C2C(=O)CCCC2=O)c([N+](=O)[O-])c1` has a max response of -3.08%. `O=[N+]([O-])/N=C1\NCCN1Cc1ccc(Cl)nc1` gave a max response of -0.352%. `COc1nn(CSP(=S)(OC)OC)c(=O)s1` gave a max response of -1.93%.

Target: Tyrosine-protein kinase Yes (Homo sapiens) (UniProt P07947)
Sequence (P07947 whole entry, looked up): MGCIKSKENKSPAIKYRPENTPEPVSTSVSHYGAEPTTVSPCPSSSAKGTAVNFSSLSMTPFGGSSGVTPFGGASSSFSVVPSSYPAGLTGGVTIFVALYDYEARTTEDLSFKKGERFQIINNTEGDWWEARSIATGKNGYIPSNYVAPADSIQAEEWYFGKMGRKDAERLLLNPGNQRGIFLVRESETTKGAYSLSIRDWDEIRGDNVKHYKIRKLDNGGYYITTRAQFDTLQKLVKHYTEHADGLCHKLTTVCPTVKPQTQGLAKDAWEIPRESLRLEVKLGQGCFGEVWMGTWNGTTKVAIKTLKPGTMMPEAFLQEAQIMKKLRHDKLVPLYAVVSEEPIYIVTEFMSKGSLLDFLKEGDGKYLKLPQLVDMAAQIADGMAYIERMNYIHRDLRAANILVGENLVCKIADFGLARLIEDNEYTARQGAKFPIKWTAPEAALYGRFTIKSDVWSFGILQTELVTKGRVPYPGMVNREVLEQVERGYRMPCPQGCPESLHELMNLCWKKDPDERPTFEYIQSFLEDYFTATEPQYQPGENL
Test: qHTS for small molecule inhibitors of Yes1 kinase: Primary Screen (AID 686947); further: nearly all actives have a fitted effect of over 60% in size; further: potency means the concentration at half of the fitted maximal effect
Conditions: Yes1 kinase biochemical qHTS inhibition; series mostly up to 76.9 µM
Summary of the method: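 In this qHTS format, inhibition is expressed relative to DMSO controls with enzyme (maximum) and without enzyme (minimum). The 60 min room-temperature reaction uses 0.1 mM ATP, with ADP detected by luminescence.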
In the case of `c1cc(-c2cnn3cc(-c4ccc(OCCN5CCCCC5)cc4)cnc23)ccn1`, the Potency is reported as 54.7 nM (active). In the case of `CC(=O)Nc1ccc(OC[C@](C)(O)C(=O)Nc2ccc([N+](=O)[O-])c(C(F)(F)F)c2)cc1`, the Potency is reported as “inactive”. In the case of `CC1CC(C)C(=O)C(C(O)CC2CC(=O)NC(=O)C2)C1` (centres undefined), the Potency is reported as “inactive”. In the case of `C1=CCOCc2cc(ccc2OCCN2CCCC2)Nc2nccc(n2)-c2cccc(c2)OCC1`, the Potency is reported as 43.4 nM (active). In the case of `COc1ccc2c(c[n+](C)c3c4cc5c(cc4ccc23)OCO5)c1OC`, the Potency is reported as “inactive”. For `CC(C)[C@]12O[C@H]1[C@@H]1O[C@]13[C@]1(O[C@H]1C[C@H]1C4=C(CC[C@@]13C)C(=O)OC4)[C@@H]2O`, the Potency was “inactive”. With `C=CCON=C(C[C@H]1O[C@@H]2O[C@]3(C)CC[C@@H]4[C@H](C)CC[C@@H]([C@H]1C)[C@@]24OO3)[C@H]1O[C@@H]2O[C@]3(C)CC[C@H]4[C@H](C)CC[C@@H]([C@@H]1C)[C@@]24OO3` the Potency was 6880 nM (active). With `Cc1ccccc1-n1c(Cn2cnc3c(N)ncnc32)nc2cccc(C)c2c1=O` the Potency was “inactive”. With `Cc1c(C(=O)Nc2cccc(C(F)(F)F)c2)cc(-c2ccccc2)n1CCCN1CCOCC1` the Potency was “inactive”. In the case of `O=C(Oc1ccc([N+](=O)[O-])cc1)N1CCC(C(O)(c2ccc3c(c2)OCO3)c2ccc3c(c2)OCO3)CC1`, the Potency is reported as 2440 nM (active). With `Cc1nc2cnc3ccc(C#Cc4cccnc4)cc3c2n1-c1ccc(C(C)(C)C#N)cc1` the Potency was 2180 nM (active).

Test system: not listed separately
Test: qHTS for small molecule inhibitors of Yes1 kinase: Counter Assay (AID 686950);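 further: no kinase present so only ADP-Glo detection of a fixed ADP amount is tested; luminescence from ADP-Glo reporting ADP in a fixed ATP and ADP mixture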
Conditions: series mostly up to 76.9 µM
Summary of the method: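 No kinase present; 0.08 mM ATP + 0.02 mM ADP in 50 mM Tris pH 7.5, 10 mM MgCl2, 150 mM NaCl, 1 mM DTT; 20 min compound preincubation, 60 min RT, ADP-Glo luminescence, normalized to ATP/ADP (max) and ATP-only (min).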
For `CC(=O)Nc1ccc(OC[C@](C)(O)C(=O)Nc2ccc([N+](=O)[O-])c(C(F)(F)F)c2)cc1`, the outcome was “inactive”. With `CC1CC(C)C(=O)C(C(O)CC2CC(=O)NC(=O)C2)C1` (centres undefined) the outcome was “inactive”. For `Cc1nc(-c2ccc(-c3ccc(C(=O)N4CCc5cc6c(cc54)C4(CCN(C)CC4)CO6)cc3)c(C)c2)no1`, the outcome was “inactive”. For `COc1ccc2c(c[n+](C)c3c4cc5c(cc4ccc23)OCO5)c1OC`, the outcome was “inactive”. With `CC(C)[C@]12O[C@H]1[C@@H]1O[C@]13[C@]1(O[C@H]1C[C@H]1C4=C(CC[C@@]13C)C(=O)OC4)[C@@H]2O` the outcome was “inactive”. With `C=CCON=C(C[C@H]1O[C@@H]2O[C@]3(C)CC[C@@H]4[C@H](C)CC[C@@H]([C@H]1C)[C@@]24OO3)[C@H]1O[C@@H]2O[C@]3(C)CC[C@H]4[C@H](C)CC[C@@H]([C@@H]1C)[C@@]24OO3` the outcome was “inactive”. For `Cc1ccccc1-n1c(Cn2cnc3c(N)ncnc32)nc2cccc(C)c2c1=O`, the outcome was “inactive”. For `Cc1c(C(=O)Nc2cccc(C(F)(F)F)c2)cc(-c2ccccc2)n1CCCN1CCOCC1`, the outcome was “inactive”. In the case of `O=C(Oc1ccc([N+](=O)[O-])cc1)N1CCC(C(O)(c2ccc3c(c2)OCO3)c2ccc3c(c2)OCO3)CC1`, the outcome is reported as “inactive”.

Target: Arylsulfatase A (Homo sapiens) (UniProt P15289)
Sequence (P15289 whole entry, looked up): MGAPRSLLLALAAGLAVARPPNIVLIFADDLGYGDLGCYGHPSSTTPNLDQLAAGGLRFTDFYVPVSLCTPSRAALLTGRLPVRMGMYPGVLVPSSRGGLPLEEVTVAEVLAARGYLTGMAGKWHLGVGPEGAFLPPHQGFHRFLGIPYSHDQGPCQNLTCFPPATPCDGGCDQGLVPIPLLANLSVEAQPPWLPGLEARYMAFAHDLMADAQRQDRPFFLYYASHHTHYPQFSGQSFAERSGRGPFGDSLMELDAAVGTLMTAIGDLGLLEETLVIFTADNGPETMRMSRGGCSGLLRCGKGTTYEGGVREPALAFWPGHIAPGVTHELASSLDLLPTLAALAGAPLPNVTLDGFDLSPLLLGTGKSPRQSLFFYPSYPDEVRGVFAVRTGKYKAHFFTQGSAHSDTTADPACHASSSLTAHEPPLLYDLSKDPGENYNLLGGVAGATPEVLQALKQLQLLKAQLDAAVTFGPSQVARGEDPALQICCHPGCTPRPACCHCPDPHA
Test: qHTS screen for enhancers of Arylsulfatase A (ASA1): LOPAC Validation Assay (AID 720538)
Conditions: ASA enzyme activity, LOPAC qHTS enhancer assay; series mostly up to 57.5 µM
Summary of the method: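 SV40-transformed fibroblasts from an MLD patient (ASA-I179S) were treated with compound for 48 h at 37 C. They were then lysed with 0.5 mM pNCS substrate (final) for 14 h at room temperature and stopped with NaOH; signal read by fluorescence (Ex 525/Em 598 nm), with increase denoting enhanced activity.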
With `C=CCN1CC[C@]23CCCCC2[C@H]1Cc1ccc(O)cc13` (some centres undefined) the outcome was “inactive; inhibitor; fitted 0.0301 uM”. In the case of `Clc1cnc(Oc2ccc(Oc3ncc(Cl)cc3Cl)cc2)c(Cl)c1`, the outcome is reported as “inactive”. For `C[N+]1(C)C2CC(OC(=O)[C@H](CO)c3ccccc3)CC1C1OC12` (some centres undefined), the outcome was “inactive”. For `COc1ccc2c(c[n+](C)c3c4cc5c(cc4ccc23)OCO5)c1OC`, the outcome was “inactive”. In the case of `C[C@]12CCC3C(CC[C@H]4C[C@H](O)CC[C@]34C)C1CC[C@@H]2C(=O)CO` (some centres undefined), the outcome is reported as “inactive; inhibitor; fitted 2.3934 uM”. In the case of `CC1=NN=C(c2ccc(N)cc2)c2cc3c(cc2C1)OCO3`, the outcome is reported as “inactive”. In the case of `Oc1ccc2c3c1O[C@H]1c4[nH]c5c(c4C[C@@]4(O)[C@@H](C2)N(CC2CC2)CC[C@]314)C[C@@]1(O)[C@H]2Cc3ccc(O)c4c3[C@@]1(CCN2CC1CC1)[C@H]5O4`, the outcome is reported as “inactive”. With `CCCCc1ccc(C(=O)O)nc1` the outcome was “inactive”. With `C[C@@H](N)Cc1cnc[nH]1` the outcome was “inactive”. In the case of `c1ccc(CCCN2CCN(CCOC(c3ccccc3)c3ccccc3)CC2)cc1`, the outcome is reported as “inactive”. With `NC(=NCCC[C@H](N)C(=O)O)N[N+](=O)[O-]` the outcome was “inactive”. With `COC(=O)[C@@H](N)CCCN=C(N)N[N+](=O)[O-]` the outcome was “inactive”. With `C[C@]12N[C@H](Cc3ccccc31)c1ccccc12` the outcome was “inactive”. For `S=C(NC1CCCCC1)N1CCC(c2cnc[nH]2)CC1`, the outcome was “inactive”. With `CC(Cc1ccc(O)cc1)NCC(O)c1cc(O)cc(O)c1` (centres undefined) the outcome was “inactive”.
